Where a name gives a salt, the structure may show the parent alone.
These compounds were tested on Danio rerio larvae (5 dpf) (assay: startle response to 20-s acoustic pulses, difference vs DMSO (percentage points (treated minus DMSO)); higher = more of the behaviour than the DMSO vehicle control). Details: 10 µM; exposure time: 3 h pre-incubation + 3 h imaging.
Description: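 5-dpf wild-type zebrafish larvae were imaged in 96-well plates. They were treated with 190 Tocris FDA-approved drugs at 10 µM (1 µl/ml DMSO) for 3 h before and 3 h during imaging at 28.5 °C, 48 larvae per drug. Automated image analysis gave % time moving and optomotor responses. Values are drug group mean minus DMSO vehicle mean (n=844), in percentage points, for 10 behaviours.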

Row | SMILES | startle response to 20-s acoustic pulses
1 | C=CCN1C[C@H](C(=O)N(CCCN(C)C)C(=O)NCC)C[C@@H]2c3cccc4[nH]cc(c34)C[C@H]21 [Cabergoline] | -8.7
2 | CN1C[C@H](C(=O)N[C@]2(C)O[C@@]3(O)[C@@H]4CCCN4C(=O)[C@H](Cc4ccccc4)N3C2=O)C[C@@H]2c3cccc4[nH]cc(c34)C[C@H]21 [Dihydroergotamine mesylate] | 5.17
3 | Cc1cccc([C@H](C)c2c[nH]cn2)c1C [Dexmedetomidine hydrochloride] | 6.09
4 | CCN(C)C(=O)Oc1cccc([C@H](C)N(C)C)c1 [Rivastigmine tartrate] | 5.58
5 | CC(O)(CS(=O)(=O)c1ccc(F)cc1)C(=O)Nc1ccc(C#N)c(C(F)(F)F)c1 (configuration not stated) [Bicalutamide] | 0.332
6 | C=C1C[C@@H]2[C@H](CC[C@]3(C)C(=O)CC[C@@H]23)[C@@]2(C)C=CC(=O)C=C12 [Exemestane] | 2.55
7 | CC(C)C[C@H]1C(=O)N2CCC[C@H]2[C@]2(O)O[C@](NC(=O)[C@@H]3C=C4c5cccc6[nH]c(Br)c(c56)C[C@H]4N(C)C3)(C(C)C)C(=O)N12 [Bromocriptine mesylate] | -8.49
8 | N[C@@H]1C[C@H]1c1ccccc1 [Tranylcypromine hydrochloride] | -9.81
9 | CC[C@@H](C(N)=O)N1CCCC1=O [Levetiracetam] | 1.64
10 | COc1cc2c(cc1OC)C1CC(=O)C(CC(C)C)CN1CC2 (configuration not stated) [Tetrabenazine] | -5.81
11 | COc1ccc(C(CN(C)C)C2(O)CCCCC2)cc1 (configuration not stated) [Venlafaxine hydrochloride] | -5.93
12 | O=c1[nH]c2ccccc2n1C1CCN(CCCC(c2ccc(F)cc2)c2ccc(F)cc2)CC1 [Pimozide] | 2.42
